# Laboratory results as given in PubChem BioAssay (Tox21).
# Where “and” joins values, the source holds several entries; their conditions need not be identical. Identical values can stand only once. Inconclusive results are not listed. Unmarked numbers belong to inactive results. Calls of active or inactive are those of the source. The call rests on the fitted dose curve; in most records, active means well fitted cell-killing curve with a large enough effect in the repeat runs; inconclusive means weak or mixed curves, or effect the other way; inactive means flat fitted curve, though single readings scatter.
# Experiment: qHTS RealTime-Glo MT Cell Viability Assay in HEK293 cells - 40 hour (AID 1224874); further: nearly all actives have a fitted effect of over 50% in size
# Conditions: RealTime-Glo luminescence; max response: stronger effect = lower value
# Text: U.S. Tox21 Program National Center for Advancing Translational Sciences [NCATS] NIH Chemical Genomics Center [NCGC] U.S. Environmental Protection Agency [EPA] National Institutes of Environmental Health Sciences [NIEHS] National Toxicology Program [NTP] U.S. Food and Drug Administration [FDA] Tox21 Assay Overview: Measure of cell viability is critical in the cell-base assay. Analysis of cell viability is necessary for the characterization of cell responses to cytotoxic drugs and environmental stress. A RealTime-Glo MT Cell Viability Assay to monitor cell viability in real time of continues cell culture during 40 hours of compound treatment was used to screen Tox21 10K library compounds in Hek293 cells. The RealTime-Glo MT Cell Viability Assay is a nonlytic, homogeneous, bioluminescent method to measure cell viability in real time using a simple, plate-based method. The assay involves adding NanoLuc luciferase and a cell-permeant prosubstrate to cells in culture. Viable cells reduce the proprietary prosubstrate to generate a substrate for NanoLuc luciferase. This substrate diffuses from cells into the surrounding culture medium, where it is rapidly used by the NanoLuc Enzyme to produce a luminescent signal. The signal correlates with the number of viable cells, making the assay well suited for cytotoxicity studies.
# Tox21 Assay Protocol Summary: The mixture of Hek293 cell suspension and reagents were dispensed at 600cells/6 ul/well in 1536-well tissue culture treated black solid bottom plates using a Multidrop dispenser. After the assay plates were incubated at a 37 C/5% CO2 incubator for 5 hours, 23 nL of compounds dissolved in DMSO, positive and negative controls was transferred to the assay plate by a pintool work station. The plates were incubated at 37 C for 40 hours. The luminescence intensity were measured at 0h, 8h, 16h, 24h, 32h and 40h time points using ViewLux plate reader during compound treatment.
# On the % scale 0 is the no-effect control and ±100 the full control effect; potency means the concentration at half of the fitted maximal effect.
Structure (SMILES),max response [%],Potency
FC(Cl)(Cl)Cl,-2.7,
O=[N+]([O-])c1ccc(Oc2ccc(C(F)(F)F)cc2[N+](=O)[O-])cc1,,17.4 µM (active)
CCCCCCCCCCCCCCCCCCn1cc[n+](C)c1,,7.72 µM (active)
CC(C)CC(C)N (stereo not given),4.09,
C[C@@H]1CC[C@@]2(OC1)O[C@H]1[C@@H](O)[C@H]3[C@@H]4CC[C@H]5C[C@@H](O[C@@H]6O[C@H](CO)[C@H](O[C@@H]7O[C@H](CO)[C@@H](O)[C@H](O[C@@H]8OC[C@@H](O)[C@H](O)[C@H]8O)[C@H]7O[C@@H]7O[C@H](CO)[C@@H](O)[C@H](O[C@@H]8O[C@H](CO)[C@@H](O)[C@H](O)[C@H]8O)[C@H]7O)[C@H](O)[C@H]6O)[C@H](O)C[C@]5(C)[C@H]4CC[C@]3(C)[C@H]1[C@@H]2C,,11.6 µM (active)
CCCCCCCCCCCCCN1CC(C)OC(C)C1 (stereo not given),-1.65,
O=c1oc2ccccc2c(O)c1Cc1c(O)c2ccccc2oc1=O,0.643,
CN(C)C(=S)S,,11.2 µM (active) and 1.73 µM (active) and 9.77 µM (active)
N#CCCC(Br)(C#N)CBr (stereo not given),,21.9 µM (active)
CCC(C)(C)C(=O)OC1=C(c2ccc(Cl)cc2Cl)C(=O)OC12CCCCC2,-14,
CCN,19.6,
CC(C)(O)c1cnn2c(-c3ccc(F)c(-c4c(F)cccc4C#N)c3)cnc2n1,,4.9 µM (active)
C1CCC2CCCCC2C1 (stereo not given),15.5,
CCOP(=S)(OCC)OC(Cl)C(Cl)(Cl)Cl (stereo not given),-10.7,
c1ccc2cc3c(cc2c1)-c1cccc2cccc-3c12,18.7,
O=[N+]([O-])c1ccc2ccc3cccc4ccc1c2c34,-23.8,
CC(O)C#N (stereo not given),-0.282,
Oc1ccc(C(c2ccc(O)cc2)(C(F)(F)F)C(F)(F)F)cc1,,38.7 µM (active)
CC(C)CBr,0.766,
ClC(Cl)=C(Cl)Cl,0.0111,

Structure (SMILES),max response [%],Potency
c1ccc2c(c1)[nH]c1cnccc12,0.679,
O=c1[nH]c2ccccc2n1C1CCN(CCCC(c2ccc(F)cc2)c2ccc(F)cc2)CC1,,17.4 µM (active) and 16.9 µM (active)
COc1cccc2c1C(=O)c1c(O)c3c(c(O)c1C2=O)C[C@@](O)(C(=O)CO)CC3OC1CC(N2CCOC(OC)C2)C(O)C(C)O1 (stereo not given in full),,0.0213 µM (active)
Cc1cc(N=Nc2ccccc2C)ccc1N,,21.9 µM (active)
CCOC(=O)CC(=O)CCl,,43.6 µM (active)
COc1cc(C=O)cc2c1[C@H](COC(N)=O)[C@]1(OC(C)=O)ON2C[C@H]2[C@@H]1N2C(C)=O,,0.0309 µM (active)
C[C@]12CC[C@H]3[C@@H](CCC4=CC(=O)CC[C@@]43C)[C@@H]1CC[C@@H]2O,,48.6 µM (active)
NNC(=O)c1ccccc1,-4.85,
CC(C)OS(C)(=O)=O,0.77,
SCc1ccco1,-11.9,
CC(=O)OC1(c2ccccc2)CCN(CCc2ccccc2)CC1,,28.2 µM (active)
CCSC(C)CC1CC(=O)C(/C(CC)=N/OC/C=C/Cl)=C(O)C1 (stereo not given),0.0447,
[Hg+2].[I-].[I-],,2.45 µM (active)
COC[C@H](C)N(C(=O)CCl)c1c(C)csc1C,19.6,
Fc1cccc(Cl)c1CCl,-1.59,
C=COCCCl,15.2,
O=[N+]([O-])c1cc(Cl)ccc1Cl,-0.799,
[Cd+2].[Cl-].[Cl-],,12.4 µM (active)
C=CCC1=C(C)C(OC(=O)C2C(C=C(C)C)C2(C)C)CC1=O (stereo not given),,41.2 µM (active)
BrC(Br)C(Br)(Br)Br,,27.7 µM (active)
